34 compounds from PubChem BioAssay (Tox21) can be followed below.

For assay [1], the target named is Cytochrome P450 2C19 (Homo sapiens) (UniProt P33261). As to the kind of experiment: Cytochrome P450 Family 2 Subfamily C Member 19 (CYP2C19) small molecule antagonists: luciferase reporter qHTS assay (AID 1671197). Further: nearly all actives have a fitted effect of over 65% in size. In outline: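 Compounds were tested on CYP2C19 activity via proluciferin conversion to luciferin. The 37C, 1 h reaction followed NADPH addition; detection reagent stopped it.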
(In general: A reporter such as luciferase makes a cellular process visible.)

Assay [2] has as its target Cytochrome P450 2C9 (Homo sapiens) (UniProt P11712). Nature of the assay: Cytochrome P450 Family 2 Subfamily C Member 9 (CYP2C9) small molecule antagonists: luciferase reporter qHTS assay (AID 1671198). Further: nearly all actives have a fitted effect of over 50% in size. In outline: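 CYP2C9 activity was measured with a P450-Glo proluciferin substrate. Enzyme–substrate mix was held with compound for 10 min at room temperature, then NADPH regeneration solution was added for 1 h at 37C. Luciferin product was read as luminescence.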

Assay [3] concerns the target Cytochrome P450 1A2 (Homo sapiens) (UniProt P05177). As to the kind of experiment: Cytochrome P450 Family 1 Subfamily A Member 2 (CYP1A2) small molecule antagonists: luciferase reporter qHTS assay (AID 1671199). Further: nearly all actives have a fitted effect of over 50% in size. Put shortly: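 Steps: enzyme-substrate mix dispensed; test compounds and furafylline control pinned in; 10 min room temperature; NADPH regeneration solution added, 1 h; reaction stopped with luciferin detection reagent; luminescence read after 20 min.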

The target in assay [4] is Voltage-gated inwardly rectifying potassium channel KCNH2 (Homo sapiens) (UniProt Q12809). Nature of the assay: Human Ether-a-go-go-Related Gene (hERG) channel small molecule antagonists: fluorescence cell-based qHTS assay (AID 1671200). Further: nearly all actives have a fitted effect of over 50% in size. Put shortly:
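In this thallium-flux screen, overnight-cultured U2OS cells bearing the channel are dye-loaded in darkness for an hour, rested 10 min at room temperature, and then monitored kinetically at 480/540 nm for two minutes post-stimulus.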

SMILES strings stand for the structures. Values joined by “and” are separate entries in the source; they are usually repeats but may differ in a detail not shown here. Equal values may be shown once. Inconclusive results are not listed. Active and inactive are the calls of the source. The call rests on the fitted dose curve; in most records, active means well fitted curve in the direction sought with a large enough effect in the repeat runs; inconclusive means weak or mixed curves; inactive means no such curve, though single readings can be large; an effect the other way counts as inactive or inconclusive.
Potency means the concentration at half of the fitted maximal effect.

Chain of Cytochrome P450 1A2 (Homo sapiens) (P05177 whole entry, looked up): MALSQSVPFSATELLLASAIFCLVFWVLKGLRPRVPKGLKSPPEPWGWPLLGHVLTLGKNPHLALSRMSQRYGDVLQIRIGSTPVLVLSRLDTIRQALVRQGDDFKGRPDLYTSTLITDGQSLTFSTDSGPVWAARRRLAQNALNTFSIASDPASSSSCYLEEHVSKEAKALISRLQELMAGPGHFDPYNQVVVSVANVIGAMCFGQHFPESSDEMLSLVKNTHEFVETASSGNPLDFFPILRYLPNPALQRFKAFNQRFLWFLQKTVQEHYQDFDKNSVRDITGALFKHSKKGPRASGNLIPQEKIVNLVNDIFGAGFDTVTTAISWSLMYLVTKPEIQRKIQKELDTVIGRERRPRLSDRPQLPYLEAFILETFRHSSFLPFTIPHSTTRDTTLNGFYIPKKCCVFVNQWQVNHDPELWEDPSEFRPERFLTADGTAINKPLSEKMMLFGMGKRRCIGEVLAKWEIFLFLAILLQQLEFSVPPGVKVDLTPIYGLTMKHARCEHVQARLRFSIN
Chain of Voltage-gated inwardly rectifying potassium channel KCNH2 (Homo sapiens) (Q12809 whole entry, looked up): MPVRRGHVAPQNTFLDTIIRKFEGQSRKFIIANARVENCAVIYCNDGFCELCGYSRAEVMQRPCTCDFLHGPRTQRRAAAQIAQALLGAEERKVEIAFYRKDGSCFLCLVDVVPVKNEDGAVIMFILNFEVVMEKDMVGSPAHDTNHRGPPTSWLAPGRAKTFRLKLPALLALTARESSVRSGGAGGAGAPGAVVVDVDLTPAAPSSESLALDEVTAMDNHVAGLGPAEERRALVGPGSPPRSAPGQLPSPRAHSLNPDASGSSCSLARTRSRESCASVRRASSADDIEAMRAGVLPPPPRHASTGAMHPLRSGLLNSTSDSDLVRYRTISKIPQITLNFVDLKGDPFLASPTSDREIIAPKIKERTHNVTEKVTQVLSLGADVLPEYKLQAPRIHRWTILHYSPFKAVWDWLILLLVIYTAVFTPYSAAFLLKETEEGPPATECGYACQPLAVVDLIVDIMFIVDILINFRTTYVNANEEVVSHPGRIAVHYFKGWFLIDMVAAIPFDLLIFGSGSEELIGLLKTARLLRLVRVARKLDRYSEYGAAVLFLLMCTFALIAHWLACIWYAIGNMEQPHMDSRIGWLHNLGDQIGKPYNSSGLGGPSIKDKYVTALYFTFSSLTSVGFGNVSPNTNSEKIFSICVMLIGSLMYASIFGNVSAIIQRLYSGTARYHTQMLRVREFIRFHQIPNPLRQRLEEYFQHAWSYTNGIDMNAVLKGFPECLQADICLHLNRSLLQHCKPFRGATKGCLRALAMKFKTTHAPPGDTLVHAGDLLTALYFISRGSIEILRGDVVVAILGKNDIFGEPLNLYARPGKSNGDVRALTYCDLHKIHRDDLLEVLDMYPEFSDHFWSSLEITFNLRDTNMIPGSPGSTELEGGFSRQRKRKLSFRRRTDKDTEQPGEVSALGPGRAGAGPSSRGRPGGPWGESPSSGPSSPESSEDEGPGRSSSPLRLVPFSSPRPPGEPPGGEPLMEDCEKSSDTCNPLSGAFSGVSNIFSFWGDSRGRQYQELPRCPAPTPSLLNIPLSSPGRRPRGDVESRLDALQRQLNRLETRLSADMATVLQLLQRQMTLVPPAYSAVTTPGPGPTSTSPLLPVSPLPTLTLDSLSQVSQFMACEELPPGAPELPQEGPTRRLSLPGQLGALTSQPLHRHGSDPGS
Chain of Cytochrome P450 2C19 (Homo sapiens) (P33261 whole entry, looked up): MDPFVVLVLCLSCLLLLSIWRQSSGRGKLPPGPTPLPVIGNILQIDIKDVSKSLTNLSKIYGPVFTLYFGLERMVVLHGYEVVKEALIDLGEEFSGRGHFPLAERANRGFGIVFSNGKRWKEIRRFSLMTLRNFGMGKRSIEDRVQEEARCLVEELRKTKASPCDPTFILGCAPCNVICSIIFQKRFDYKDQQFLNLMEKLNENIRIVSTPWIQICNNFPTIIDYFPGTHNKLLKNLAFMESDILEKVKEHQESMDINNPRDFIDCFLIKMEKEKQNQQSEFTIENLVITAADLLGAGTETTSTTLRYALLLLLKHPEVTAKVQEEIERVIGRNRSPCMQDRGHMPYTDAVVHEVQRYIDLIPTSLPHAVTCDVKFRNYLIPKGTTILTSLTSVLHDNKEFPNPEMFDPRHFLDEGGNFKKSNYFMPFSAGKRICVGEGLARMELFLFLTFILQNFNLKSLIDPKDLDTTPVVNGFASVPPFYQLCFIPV
Chain of Cytochrome P450 2C9 (Homo sapiens) (P11712 whole entry, looked up): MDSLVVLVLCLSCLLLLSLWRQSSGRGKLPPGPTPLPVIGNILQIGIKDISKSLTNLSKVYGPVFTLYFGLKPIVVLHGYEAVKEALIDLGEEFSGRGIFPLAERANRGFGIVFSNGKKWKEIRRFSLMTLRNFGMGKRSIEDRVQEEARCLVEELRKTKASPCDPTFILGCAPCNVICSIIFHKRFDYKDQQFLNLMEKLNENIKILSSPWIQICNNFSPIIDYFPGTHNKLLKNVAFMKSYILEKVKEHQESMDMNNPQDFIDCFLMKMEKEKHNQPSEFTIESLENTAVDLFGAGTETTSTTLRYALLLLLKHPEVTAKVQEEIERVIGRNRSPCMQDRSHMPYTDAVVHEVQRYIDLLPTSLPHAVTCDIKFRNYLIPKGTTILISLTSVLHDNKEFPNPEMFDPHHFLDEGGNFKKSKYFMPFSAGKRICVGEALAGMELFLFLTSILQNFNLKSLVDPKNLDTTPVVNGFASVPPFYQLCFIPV

In the case of `c1ccsc1`, the Potency result in assay [1], in assay [2], in assay [3] and in assay [4] was “inactive” each time.
Turning to `CN1CCN2c3ccccc3Cc3ccccc3C2C1` (centres undefined), the Potency result in assay [1] and in assay [2] was “inactive” in each case.
In the case of `Cc1nc2n(c(=O)c1CCN1CCC(c3noc4cc(F)ccc34)CC1)CCCC2`, the Potency result in assay [1] and in assay [2] was “inactive” throughout.
With `O=C1CCCCCCCCCCCCCCCO1`, the Potency result in assay [1], in assay [2], in assay [3] and in assay [4] was “inactive” each time.
On to `[Cu+]`, for which the Potency in assay [1] was 2.24 µM (active); in assay [2], 11.2 µM (active); in assay [3], 39.9 µM (active). For the same compound, in assay [4], the Potency entry is “inactive”.
For `CN(C)[C@@H](CCOc1cccc2ccccc12)c1ccccc1`, the Potency in assay [1] was 0.977 µM (active); in assay [2], 15.5 µM (active); in assay [3] it was 7.76 µM (active); in assay [4] it was 6.01 µM (active).
For the compound `Nc1ccc(C(=O)O)c(O)c1`, the Potency result in assay [1], in assay [2], in assay [3] and in assay [4] was “inactive” in each case.
Turning to `Cc1c2ccccc2c(C)c2c1ccc1ccccc12`, the Potency is 4.98 µM (active) and 3.99 µM (active) in assay [1]; 22.2 µM (active) and 25.2 µM (active) in assay [2]; 626 nM (active) and 1.78 µM (active) in assay [3]. Also, in assay [4], the Potency result is “inactive”.
As for `O=C1CCc2cc(OCCCCc3nnnn3C3CCCCC3)ccc2N1`, the Potency entry in assay [1], in assay [3] and in assay [4] was “inactive” in each case. Besides, the Potency in assay [2] is 12.3 µM (active).
Consider `C#CC1(O)CC[C@H]2[C@@H]3CCC4=CCCC[C@@H]4[C@H]3CC[C@@]21C` (some centres undefined), for which the Potency in assay [1] is 7.96 µM (active) and 11 µM (active); in assay [2], 7.1 µM (active) and 6.92 µM (active); in assay [3] it was 39.9 µM (active).
On to `Cc1cccc(C)c1NC(=O)c1ccc(N)cc1`, for which the Potency result in assay [1], in assay [2], in assay [3] and in assay [4] was “inactive” in each case.
On to `COc1ccc(NC(=O)CC(C)=O)cc1`, for which the Potency entry in assay [1], in assay [2] and in assay [4] was “inactive” throughout. The Potency in assay [3] is 25.2 µM (active).
Regarding `C#C[C@]1(O)CC[C@H]2[C@@H]3[C@H](C)CC4=C(CCC(=O)C4)[C@H]3CC[C@@]21C`, the figures for the Potency in assay [1], in assay [2] and in assay [3] were 3.89 µM (active), 13.8 µM (active) and 24.5 µM (active), respectively. Further, the Potency result in assay [4] was “inactive”.
Regarding `O=C(O)c1cc(O)c2ccccc2c1O`, the results for the Potency in assay [1] and in assay [2] were 7.1 µM (active) and 15.9 µM (active), respectively.
Regarding `OC12N=C(c3ccccc3)SC1Cc1cc(Cl)ccc12` (centres undefined), the Potency is 0.126 µM (active) in assay [1], 0.894 µM (active) in assay [2] and 1.78 µM (active) in assay [3]. Besides, in assay [4], the Potency result was “inactive”.
Turning to `COc1cc(C)ccc1O`, the Potency is 56.4 µM (active) in assay [1] and 39.9 µM (active) in assay [3]. Further, the Potency entry in assay [2] and in assay [4] was “inactive” each time.
Consider `COc1ccc2cc1Oc1ccc(cc1)C[C@H]1c3c(cc4c(c3Oc3cc5c(cc3OC)CCN(C)[C@@H]5C2)OCO4)CCN1C`, for which the Potency result in assay [1] and in assay [3] was “inactive” each time. The results for the Potency in assay [2] and in assay [4] were 30.9 µM (active) and 9.52 µM (active), respectively.
With `CCOC(=O)c1ccc(C2CCC(NC[C@H](O)COc3ccc(O)c(NS(C)(=O)=O)c3)CC2)cc1` (some centres undefined), the Potency in assay [1] is 32.8 µM (active); in assay [2], 5.84 µM (active). Further, in assay [3], the Potency entry is “inactive”.
Consider `c1cnccn1`, for which the Potency result in assay [1], in assay [2] and in assay [4] was “inactive” in each case. The Potency in assay [3] was 36.8 µM (active).
Consider `CNC(=O)c1ccccc1Sc1ccc2c(/C=C/c3ccccn3)n[nH]c2c1`, for which the Potency in assay [1] was 17.4 µM (active); in assay [2], 6.92 µM (active); in assay [3], 2.75 µM (active). Besides, in assay [4], the Potency result was “inactive”.
As to `CCO[C@@H]1O[C@H](C(COCc2ccccc2)OCc2ccccc2)[C@H](OCc2ccccc2)[C@H]1O` (some centres undefined), the Potency was 4.9 µM (active) in assay [1] and 8.71 µM (active) in assay [2]. Moreover, the Potency entry in assay [3] and in assay [4] was “inactive” in each case.
`COc1ccc2c(c1)c(CC(=O)OC/C=C(\C)CC/C=C(\C)CCC=C(C)C)c(C)n2C(=O)c1ccc(Cl)cc1`: the values for the Potency in assay [1], in assay [2] and in assay [3] were 15.5 µM (active), 17.4 µM (active) and 17.4 µM (active), respectively. The Potency result in assay [4] is “inactive”.
In the case of `C=Cc1cccc(C)c1`, the Potency entry in assay [1], in assay [2], in assay [3] and in assay [4] was “inactive” in each case.
Turning to `CN(C)Cc1cc(C(C)(C)C)c(O)c(C(C)(C)C)c1`, the Potency in assay [1] was 10 µM (active); in assay [2], 11.2 µM (active).
Regarding `CCCCCCCC/C=C\CCCCCCCCN`, the figures for the Potency in assay [1], in assay [2] and in assay [3] were 4.36 µM (active), 38.9 µM (active) and 12.9 µM (active), respectively. Besides, the Potency entry in assay [4] was “inactive”.
The matching figures for `CCC(CC)(CC(=O)Nc1cccc(/C=C/c2nc(C3CCC3)cs2)c1)C(=O)O`: “inactive”, 27.5 µM (active), 24.5 µM (active) and “inactive”.
As to `CCCC(=O)OCOC(=O)C1=C(C)NC(C)=C(C(=O)OC)C1c1cccc(Cl)c1Cl` (centres undefined), the Potency in assay [1] is 1.74 µM (active); in assay [2], 2.19 µM (active).
Turning to `CC(N=C(NC#N)Nc1ccncc1)C(C)(C)C` (centres undefined), the values for the Potency in assay [1] and in assay [2] were 1.55 µM (active) and 13.8 µM (active), respectively. The Potency result in assay [3] and in assay [4] was “inactive” in each case.
Consider `CCCCCCCCCCCCCC[N+](C)(C)C`, for which the Potency in assay [1] is 63.2 µM (active); in assay [4], 13.3 µM (active) and 19.5 µM (active) and 21.3 µM (active). Moreover, the Potency result in assay [2] and in assay [3] was “inactive” throughout.
Take `Cc1cccc(C(=O)O)c1O`: the Potency entry in assay [1], in assay [2], in assay [3] and in assay [4] was “inactive” in each case.
As to `Clc1nnc(Cl)c2ccccc12`, the Potency entry in assay [1], in assay [2] and in assay [4] was “inactive” throughout. In assay [3], the Potency was 11.2 µM (active).
As for `CC1(C)CCC[C@]2(C)[C@H]3CCO[C@]3(C)CC[C@@H]12`, the Potency result in assay [1], in assay [2], in assay [3] and in assay [4] was “inactive” each time.
Take `CCCCC(CC)COC(=O)CCCCC(=O)OCc1ccccc1` (centres undefined): the Potency in assay [1] is 35.6 µM (active); in assay [2] it was 15.9 µM (active); in assay [3] it was 56.4 µM (active). In addition, the Potency result in assay [4] is “inactive”.
Taken in the same sequence, the figures for `C#C[C@]1(OC(C)=O)CC[C@H]2[C@@H]3CCC4=C/C(=N/O)CC[C@@H]4[C@H]3CC[C@@]21CC` were 4.36 µM (active), 11 µM (active), “inactive” and “inactive”.
